This note sets out measurements from PubChem BioAssay AID1259417 (TB Discovery Research, Infectious Disease Research Institute, 2018).

Molecules are shown by their SMILES. The whole screen tested about 1,100 compounds, of which about 760 (69%) were called active. The rule behind the calls is not given here. So high a share suggests a set chosen from earlier hits. The list shows a part of the results.

This experiment is described as follows: M. tuberculosis growth inhibition, HTS (AID 1259417).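 Note: bacteria grown with compound for 5 days at 37 °C.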 The note with it: stronger effect = higher value, concentration not given here.
The mark [1] stands for this setting: M. tuberculosis DsRed fluorescence growth inhibition.
Setting [2] is: M. tuberculosis growth inhibition.

Take `CC1CCc2sc3ncnc(NCCc4ccccc4)c3c2C1` (configuration not stated): the inhibition is 35.8% (active) under setting [1] and 35.3% under setting [2].

Turning to `Cc1cccc(OCCCn2cnc3cc(C)c(C)cc32)c1`, the inhibition is, setting by setting: under setting [1], 88% (active); under setting [2], 97.5%.

Turning to `O=C(CCNc1ccc(Cl)c(C(F)(F)F)c1)c1cccs1`, the inhibition reads like this: under setting [1], 10.9% (active); under setting [2], 35.4%.

On to `CCOc1ccc(NCCC(=O)c2cccs2)cc1`, for which the inhibition is, setting by setting: under setting [1], -0.257% (inactive); under setting [2], -9.66%.

In the case of `COc1ccccc1N1C(=O)c2cccc3cc([N+](=O)[O-])cc(c23)C1=O`, the inhibition runs as follows: under setting [1], 89.8% (active); under setting [2], 95.8%.

Regarding `Cc1cc(NC(=O)CSc2nnnn2-c2ccccc2C)no1`, the inhibition reads like this: under setting [1], 56.3% (active); under setting [2], 88.3%.

Take `O=C(c1ccc(Cl)cc1)c1ccc(CSc2nnc(-c3ccccc3)o2)o1`: the inhibition by setting is: under setting [1], 97.4% (active); under setting [2], 96.9%.

In the case of `CCOC(=O)c1ccc(NC(=O)CSc2nnc(-c3ccc(OC)cc3)o2)cc1`, the inhibition under setting [1] is 18.2% (active) and the inhibition under setting [2] was 56.7%.

Take `COc1ccc(Nc2nc(-c3ccccn3)cs2)c(OC)c1`: the inhibition was 92.1% (active) under setting [1] and 83.9% under setting [2].

Consider `COC(=O)COc1ccc2c(=O)c(-c3ccccc3OC)coc2c1`, for which the inhibition was 16.1% (active) under setting [1] and 38.3% under setting [2].

Take `CCOC(=O)C=CC(=O)Nc1sc2c(c1C(=O)OC)CCC2`: the inhibition reads like this: under setting [1], 10.6% (active); under setting [2], 29.7%.

As for `CCC(C)Oc1ccc(C(=O)NC(=S)Nc2ccc3c(c2)COC3=O)cc1` (configuration not stated), the inhibition reads like this: under setting [1], 30.7% (active); under setting [2], 25.2%.

`CCc1cc2c(=O)c(-c3ccc(OC)cc3)coc2cc1OCC(=O)OC`: the inhibition under setting [1] is 63.7% (active) and the inhibition under setting [2] was 86.9%.

Take `Cc1ccc(-c2csc(Nc3ccc(S(N)(=O)=O)cc3)n2)cc1`: the inhibition under setting [1] is 33.4% (active) and the inhibition under setting [2] turned out to be 44.5%.

As for `CCOC(=O)CSc1nnc2c3sc4nc(N5CCOCC5)c5c(c4c3ncn12)CC(C)(C)OC5`, the inhibition under setting [1] was 53.1% (active) and the inhibition under setting [2] came to 74.9%.

For the compound `CN(C)C(=S)Nc1nc2ccccc2s1`, the inhibition is, setting by setting: under setting [1], 99.7% (active); under setting [2], 99.8%.

As for `O=C(Oc1ccc(Cl)cc1)c1ccc(N2CCOCC2)c([N+](=O)[O-])c1`, the inhibition under setting [1] was 4.2% (inactive) and the inhibition under setting [2] is 24.6%.

As to `O=C(OCC#CCSc1nnc(-c2ccccc2)o1)c1ccco1`, the inhibition runs as follows: under setting [1], 44% (active); under setting [2], 10.3%.

As for `Oc1ccc(-c2nc3cc4ccccc4cc3nc2-c2ccccc2)cc1`, the inhibition reads like this: under setting [1], 19.6% (active); under setting [2], 37.8%.

As to `O=C(CSc1ccc(Br)cc1)Nc1ccccc1F`, the inhibition was 1.79% (active) under setting [1] and 46.4% under setting [2].

Consider `Cn1nc([N+](=O)[O-])nc1Sc1nnc(-c2cccnc2)o1`, for which the inhibition runs as follows: under setting [1], 87.1% (active); under setting [2], 91.2%.

Take `O=C(Nc1nnc(-c2ccccc2)o1)c1nc2ccccc2s1`: the inhibition is, setting by setting: under setting [1], 94.3% (active); under setting [2], 94.8%.

Take `O=C(Nc1nnc(-c2cc(Cl)ccc2Cl)o1)c1ccccc1F`: the inhibition was 59.5% (active) under setting [1] and 79.5% under setting [2].

Regarding `O=S1(=O)C=C(Sc2nnc(-c3ccccc3)o2)c2ccccc21`, the inhibition is, setting by setting: under setting [1], 100% (active); under setting [2], 101%.

In the case of `COc1ccc(-c2csc(-c3ccc(OC)c(OC)c3)n2)cc1C`, the inhibition reads like this: under setting [1], 1.2% (inactive); under setting [2], -8.81%.

`CC(C)N=c1cc2n(-c3ccc(Cl)cc3)c3ccccc3nc-2cc1Nc1ccc(Cl)cc1`: the inhibition was 100% (active) under setting [1] and 99.5% under setting [2].

Consider `c1ccc(COc2ccccc2CNC23CC4CC(CC(C4)C2)C3)cc1`, for which the inhibition by setting is: under setting [1], 22.3% (inactive); under setting [2], 3.79%.

Turning to `COC(=O)Cc1c(C)c2ccc(OCC(=O)OCc3ccccc3)c(C)c2oc1=O`, the inhibition by setting is: under setting [1], 4.42% (active); under setting [2], 54%.

`CCOC(=O)c1sc(NC(=O)NC2CCCCC2)cc1C`: the inhibition is 100% (active) under setting [1] and 96.2% under setting [2].

For `CC(C(=O)Oc1cccc2cccnc12)N1C(=O)C2C3C=CC(C4CC34)C2C1=O` (configuration not stated), the inhibition by setting is: under setting [1], 100% (active); under setting [2], 101%.

With `COC(=O)COc1ccc(NC(=O)COc2ccc(C(C)(C)C)cc2)cc1`, the inhibition was 98.8% (active) under setting [1] and 99.4% under setting [2].

In the case of `O=C(Nc1nnc(-c2cccs2)o1)c1ccco1`, the inhibition is -2.8% (inactive) under setting [1] and -18.4% under setting [2].

For `CCn1ccnc1CN(C)Cc1cn(-c2ccc(C)cc2)nc1-c1cccc(C)c1`, the inhibition is 14.8% (inactive) under setting [1] and 8.21% under setting [2].

Regarding `Cc1ccccc1C(=O)Nc1sc2c(c1C(=O)NCCO)CCC(C(C)(C)C)C2` (configuration not stated), the inhibition is 5.07% (inactive) under setting [1] and -17.9% under setting [2].

In the case of `Cc1cc(OCC(=O)NC2C3CC4CC(C3)CC2C4)cc(C)c1Br` (configuration not stated), the inhibition under setting [1] was 98.6% (active) and the inhibition under setting [2] worked out at 72%.

Take `CCOc1ccc(C(=O)Nc2ccc(N3CCN(C(=O)c4cccs4)CC3)c(Cl)c2)cc1Br`: the inhibition reads like this: under setting [1], 14.9% (inactive); under setting [2], -6.08%.

`CCCCCn1c(NCc2ccc(N(C)C)cc2)nc2ccccc21`: the inhibition reads like this: under setting [1], -0.00251% (inactive); under setting [2], -15.7%.

On to `CC(=O)N1CCN(c2ccc(NC(=S)NC(=O)c3cc4ccccc4o3)cc2)CC1`, for which the inhibition reads like this: under setting [1], 3.83% (inactive); under setting [2], -6.94%.

Turning to `CCOC(=O)COc1ccc(C(=O)Nc2cccc(Cl)c2C)cc1`, the inhibition is, setting by setting: under setting [1], 97.7% (active); under setting [2], 97.9%.

Take `CC1=NN(C(=O)c2cccc(Cl)c2)C(O)(c2ccc(Cl)cc2)C1` (configuration not stated): the inhibition is 13.7% (active) under setting [1] and 42.4% under setting [2].

For `CC(Nc1nc(N2CCN(C(=O)c3ccc(Cl)cc3)CC2)nc2ccccc12)c1ccccc1` (configuration not stated), the inhibition is 0.606% (inactive) under setting [1] and -19.8% under setting [2].

`Cc1ccc(C)c(-c2nnc(NC(=O)c3ccc([N+](=O)[O-])o3)o2)c1`: the inhibition runs as follows: under setting [1], 12.4% (inactive); under setting [2], 1.93%.

For the compound `CCN(CC)c1ccc(/C=C(/C#N)c2nc3ccccc3[nH]2)c(OC(C)C)c1`, the inhibition runs as follows: under setting [1], 22.6% (active); under setting [2], 47%.

For `Cc1nnc(NC(=O)c2ccc3ccccc3c2)o1`, the inhibition was 98.3% (active) under setting [1] and 99.1% under setting [2].

On to `c1ccc(CNc2nc(N3CCN(Cc4ccccc4)CC3)nc3ccccc23)cc1`, for which the inhibition under setting [1] is -2.6% (inactive) and the inhibition under setting [2] worked out at -0.535%.

Take `CCOC(=O)c1cnc(-n2nc(C)cc2C)nc1NCCc1ccccc1`: the inhibition reads like this: under setting [1], 101% (active); under setting [2], 101%.

For `COC(=O)c1c(NC(=O)c2c(F)cccc2F)sc2c1CCC(C(C)(C)C)C2` (configuration not stated), the inhibition by setting is: under setting [1], 0.929% (inactive); under setting [2], -6.55%.

On to `CC(C)Cn1c(N2CCN(Cc3ccc(Cl)c(Cl)c3)CC2)nc2c1c(=O)[nH]c(=O)n2C`, for which the inhibition under setting [1] was 7.43% (active) and the inhibition under setting [2] was found to be 34.1%.

For `Cc1ccc(-c2nnc(NC(=O)c3ccc(Br)s3)o2)c(C)c1`, the inhibition is 83.8% (active) under setting [1] and 75.7% under setting [2].

As for `CCc1c(C)c2ccc(OCC(=O)OC)c(C)c2oc1=O`, the inhibition was 49.4% (active) under setting [1] and 89.1% under setting [2].

`COC(=O)c1sc(NC(=O)c2c(F)c(F)c(F)c(F)c2F)c(C(N)=O)c1C`: the inhibition is, setting by setting: under setting [1], 98.6% (active); under setting [2], 96.9%.

With `O=C(OCc1ccc(F)cc1)c1ccc2ccccc2n1`, the inhibition by setting is: under setting [1], 3.6% (inactive); under setting [2], 5.51%.

For `CCOC(=O)CSc1ncc(-c2cccc(Cl)c2)cn1`, the inhibition by setting is: under setting [1], 15% (active); under setting [2], 70.5%.

Regarding `COc1cccc(C=NNc2nc(=O)[nH]nc2C)c1O`, the inhibition by setting is: under setting [1], 91.7% (active); under setting [2], 94.9%.

`Cc1ccccc1C(=O)Nc1sc2c(c1C(=O)N1CCN(Cc3ccccc3)CC1)CCCCC2`: the inhibition is, setting by setting: under setting [1], -0.558% (inactive); under setting [2], -12.1%.

Take `Cc1ccc(-c2csc(-c3ccncc3)n2)cc1C`: the inhibition is 86.8% (active) under setting [1] and 97.1% under setting [2].

As usually defined, the inhibition is the relative decrease from the control value, in per cent.
